Compound activity (PubChem BioAssay)
The list is not random: actives were taken first. Their share in the collection is about 11%.
JMJD2A Tudor inh: inhibitors of human JMJD2A Tudor domain | O75164 | AlphaScreen JMJD2A-Tudor / H3K4me3 peptide binding | Potency, µM (highest dose often 114 µM), for inactives: at the top dose activity change, negative = inhibition, hits mostly inhibitors | 4.4% of 390,000 active | AID 504339; also: % is scaled to controls: 0 for no effect and ±100 for the full control effect; nearly all actives have a fitted effect of over 50% in size
Target sequence (O75164 whole entry, looked up, the tested form may be a part): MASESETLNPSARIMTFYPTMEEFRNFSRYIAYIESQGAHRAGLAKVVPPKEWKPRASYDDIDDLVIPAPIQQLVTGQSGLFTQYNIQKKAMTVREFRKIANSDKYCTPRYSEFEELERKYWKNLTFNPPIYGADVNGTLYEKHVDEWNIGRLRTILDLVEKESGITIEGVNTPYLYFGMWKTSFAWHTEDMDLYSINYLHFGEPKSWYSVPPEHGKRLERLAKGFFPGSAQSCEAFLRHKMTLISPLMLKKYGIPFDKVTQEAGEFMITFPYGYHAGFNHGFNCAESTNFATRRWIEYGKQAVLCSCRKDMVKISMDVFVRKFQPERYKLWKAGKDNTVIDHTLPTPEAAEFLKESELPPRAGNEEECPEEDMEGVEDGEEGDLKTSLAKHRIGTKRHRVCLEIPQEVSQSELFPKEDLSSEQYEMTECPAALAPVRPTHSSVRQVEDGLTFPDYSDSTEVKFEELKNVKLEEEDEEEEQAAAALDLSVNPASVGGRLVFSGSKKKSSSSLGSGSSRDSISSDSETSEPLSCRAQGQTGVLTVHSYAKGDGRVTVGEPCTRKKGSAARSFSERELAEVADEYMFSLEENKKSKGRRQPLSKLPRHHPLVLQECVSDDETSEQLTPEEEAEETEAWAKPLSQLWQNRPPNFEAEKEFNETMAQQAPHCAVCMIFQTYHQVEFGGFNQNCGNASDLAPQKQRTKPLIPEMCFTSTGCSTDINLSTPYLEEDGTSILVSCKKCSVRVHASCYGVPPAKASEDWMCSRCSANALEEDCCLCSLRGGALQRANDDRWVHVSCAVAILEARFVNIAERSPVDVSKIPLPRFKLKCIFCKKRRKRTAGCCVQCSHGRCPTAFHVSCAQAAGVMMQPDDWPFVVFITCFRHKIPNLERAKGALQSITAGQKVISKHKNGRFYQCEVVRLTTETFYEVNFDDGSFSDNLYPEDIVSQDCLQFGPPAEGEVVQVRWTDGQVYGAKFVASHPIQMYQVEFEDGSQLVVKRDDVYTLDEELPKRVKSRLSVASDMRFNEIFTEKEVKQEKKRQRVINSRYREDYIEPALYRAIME
G9a inh: G9a (human) methyltransferase inhibition | 8.8% of 350,000 active | G9a H3K9 monomethylation, AlphaScreen, 2 h | Potency, µM (highest dose often 102 µM), inactives show at the top dose activity, negative = inhibition, usual class: inhibitors | Q96KQ7 | AID 504332; also: % is scaled to controls: 0 for no effect and ±100 for the full control effect; nearly all actives have a fitted effect of over 75% in size
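Chemiluminescent proximity detection of H3K9 monomethylation, read after 10 min bead incubation in the dark. Reaction: 20 nM G9a, 500 nM biotin-H3K9 peptide, 20 uM SAM cofactor, 2 h, room temperature, following 15 min enzyme-compound preincubation.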
PLK1 PBD inh: inhibitors of human PLK1 polo-box domain binding. P53350. Plk1 PBD binding of FITC phosphopeptide, fluorescence polarization. Potency, µM, inactives show max response, negative = inhibition, hits mostly inhibitors. 2.8% of 360,000 active. AID 720504; also: series mostly up to about 57 µM; % is scaled to controls: 0 for no effect and ±100 for the full control effect; nearly all actives have a fitted effect of over 65% in size
VDR inh: inhibitors of human vitamin D receptor; 0.93% of 400,000 active; VDR-SRC2-3 peptide fluorescence polarization, 2 h; Potency, µM, for the others: max response, negative = inhibition, usual class: inhibitors; P11473; also: % is scaled to controls: 0 for no effect and ±100 for the full control effect
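VDR–SRC2-3 interaction, FP format. Cmpds 23 nl via pintool, brief spin, 2 h ambient incubation.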
HP1b binding inh: inhibitors of HP1-beta chromodomain binding to methylated histone tails | AlphaScreen HP1-beta / biotin-H3K9me3 peptide binding | AID 540317 | 0.56% of 390,000 active | P83916 | Potency, µM (titrated, usually from 114 µM), inactives show at the top dose activity change, negative = inhibition, hits mostly inhibitors; also: nearly all actives have a fitted effect of over 70% in size
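Compound inhibition of the preformed complex between 50 nM HP1-beta and 50 nM biotinylated H3K9me3 peptide was read by AlphaScreen. Buffer was PBS pH 7.4 with 0.01% Tween-20. Incubations ran 30 min at room temperature, with 10 ug/mL donor/acceptor beads.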
BAZ2B block: BAZ2B (human) inhibition. 4.4% of 360,000 active. Q9UIF8. AlphaScreen BAZ2B-H3K14Ac peptide displacement. Potency, µM (highest dose often 114 µM), for inactives: at the highest dose activity change, negative = inhibition, hits mostly inhibitors. AID 504333; also: % is scaled to controls: 0 for no effect and ±100 for the full control effect; nearly all actives have a fitted effect of over 60% in size
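BAZ2B 50 nM plus b-H3(5-23)K14Ac 50 nM, PBS pH 7.4/0.01% Tween-20, 30 min RT; compound added (max 110 uM), 30 min RT; streptavidin donor/Ni-chelate acceptor beads 10 ug/mL final, 20 min dark; AlphaScreen read.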
Numbers without * were called inactive; ? = inconclusive; · = no result given; [ ] = another dose, or the depositor's remark. Calls follow the shape of the dose curve; as a rule, active = well fitted curve in the direction sought with a large enough effect; inconclusive = small, poorly fitted or top-dose-only effect, or another doubt; inactive = no such curve, though single readings can be large; an effect the other way counts as inactive or inconclusive. Potency is read from the fitted curve at half-maximal effect.

SMILES | JMJD2A Tudor inh | G9a inh | PLK1 PBD inh | VDR inh | HP1b binding inh | BAZ2B block
COc1ccc(CN2CCN(c3ncccn3)CC2)c(C)c1C | 18µM* | 4.5µM* | -12% | -7% | ? | 56µM*
Cc1nc2ccc(C(=O)N/N=C/c3cc([N+](=O)[O-])ccc3O)cc2[nH]1 | 56µM* | -40% | -18% | 12% | 56% | 35µM*
COc1ccc(N2CCN(C(=O)CCCN3C(=O)c4cccc5cccc(c45)C3=O)CC2)cc1 | ? | · | -11% | -13% | -31% | 40µM*
COc1ccc(-c2c(C#N)c(N)nc3sc(C(=O)c4ccccc4)c(N)c23)cc1 | 15% | 50µM* | -19% | -15% | 86% | 23%
C=CCSC1=C(C#N)C(c2ccccc2)CC(=O)N1 (stereo not drawn) | -24% | 50µM* | -13% | -14% | 25% | 6%
CCC(=C(c1ccc(OC)cc1)c1ccc(OC)cc1)c1cn(CC(O)CN(CCO)CCO)c2ccccc12 (stereo not drawn) | 45µM* | 40µM* | -6% | 4% | -6% | 35µM*
O=[N+]([O-])c1ccc(S(=O)Cc2ccccc2)c([N+](=O)[O-])c1 (stereo not drawn) | ? | · | 0.75µM* | ? | -14% | ·
CN1C(=O)C2(NCCc3c2[nH]c2ccccc32)c2ccccc21 (stereo not drawn) | -3% | 5%[12.7 µM] | 0% | 13% | 19% | -7%
CC(C)C(=O)c1cc2c(cc1NC(=O)Nc1cccc3ccccc13)OCCO2 | · | 5%[59 µM] | · | · | · | 12%
Cc1ccc(C(=O)N/C(=C\c2ccc(-c3ccccc3[N+](=O)[O-])o2)C(=O)NCCCN(C)C)cc1 | ? | 50µM* | ? | 10% | -13% | ?
COc1cc2c(cc1OC)CC(=O)N(C)CC2 | -3% | 6% | 0% | 0% | 17% | 1%
COc1ccccc1CN1CC[C@@]2(CCCN(C(C)=O)C2)C1 | · | -4%[12.7 µM] | · | 3% | · | ·
O=C(Nc1ncc(S(=O)(=O)c2ccc([N+](=O)[O-])cc2)s1)c1ccc2ccccc2c1 | -18% | 20%[59 µM] | 0% | -18% | 20% | -26%
CC(C)COc1ccc(C(=O)Nc2scc(-c3ccc(Br)cc3)c2C(=O)OC(C)C)cc1 | 6% | 8%[59 µM] | · | 0% | 35% | 2%
CCC(Sc1nnc(C)s1)C(=O)Nc1nccs1 (stereo not drawn) | -6% | 1% | -5% | 2% | 23% | -5%
CC1(C)Cc2noc(N)c2C(C)(C)N1OC(=O)c1cccs1 | -20% | 26%[59 µM] | -11% | -25% | 65% | 10%
CC(=O)c1nn(-c2ccc(Cl)cc2)c(=O)[nH]c1=O | -11% | 2% | -3% | -16% | 33% | 3%
CCN(CC)CCCN(C(=O)c1ccccc1C)c1nc(-c2ccc(OC)cc2)cs1 | 45µM* | -36%[0.501 µM] | -1% | -7% | -10% | 50µM*
CCOc1ccc(C(=O)OCC(=O)N2CC(C)OC(C)C2)cc1OCC (stereo not drawn) | -3% | 12% | -1% | -7% | 19% | -2%
Cc1cccc(NC(=S)NNc2cccc(Cl)c2)c1 | 56µM* | 32µM* | 27µM* | 28µM* | 10µM* | 10µM*
Cc1ccc(-c2csc3ncnc(Nc4ccc(N5CCOCC5)cc4)c23)cc1 | -35%[11.4 µM] | ? | 27µM* | -7% | ? | 45µM*
CCN(CC)CCN(C(=O)c1ccc(Br)s1)c1nc2cc3c(cc2s1)OCO3 | -23% | 50µM* | -1% | -12% | 34% | ·
NC(=O)Nc1ccc(C(=O)OCC(=O)Nc2ccc([N+](=O)[O-])cc2C(F)(F)F)cc1 | -21% | 1%[59 µM] | -7% | -15% | -5% | 46%
CCCn1c(N)c(N(CCOC)C(=O)CSCC(=O)Nc2cccc(C)c2)c(=O)[nH]c1=O | -3% | 50µM* | -6% | -8% | 29% | 2%
O=C(NC1(C(F)(F)F)C(=O)Nc2c1c(=O)[nH]c(=O)n2CCc1ccccc1)c1ccc(Cl)cc1Cl (stereo not drawn) | -1% | 5%[59 µM] | · | -11% | 27% | -14%
SMILES | JMJD2A Tudor inh | G9a inh | PLK1 PBD inh | VDR inh | HP1b binding inh | BAZ2B block
CN(C(=S)NC(=O)C1CCCC1)c1ccccc1 | · | · | 30µM* | · | · | ·
Cc1cc(Br)ccc1NC(=O)CN1C(=S)NC(C)(C)CC1C (stereo not drawn) | 2% | 32µM* | -10% | -23% | -18% | -13%
N#Cc1c(N)[nH]c(C(=O)c2ccccc2)c1-c1ccccc1Br | · | · | -7% | · | · | ·
C/C(=N\NC(N)=S)C1(C)CC2(CC(C)(C)OC2=O)C(=O)O1 (stereo not drawn) | -7% | 11% | -2% | -6% | 10% | 3%
C=CCSC1=N/C(=C\c2ccc3c(c2)OCO3)C(=O)S1 | 50% | -10% | -9% | 1% | 117% | 49%
CCOC(=O)/C(=C\c1ccccc1)C(=O)CCN1CCOCC1 | -22% | · | 6.7µM* | ? | -21% | ·
Cc1ccccc1NC(=O)c1nc2nccc(C)n2n1 | · | 5% | · | · | · | -2%
Cc1ccc(S(=O)(=O)N2CCN(C(=O)COc3ccc(NC(=O)c4ccco4)cc3)CC2)cc1 | ? | -2%[12.7 µM] | 17µM* | -24% | 2% | 1%
N#Cc1cccc(NC(=O)Cn2c3[n+](c4ccc(C(F)(F)F)cc42)CCCCC3)c1 | -15% | 8.9µM* | -7% | 18% | 1% | 2%
CCOc1ccccc1NC(=O)NCCC1=CCCCC1 | -9% | 30% | -15% | -9% | 27% | -10%
Cc1cccc(-c2n[nH]c(=S)n2-c2ccccc2)c1[N+](=O)[O-] | 35µM* | 2.2µM* | -5% | -20% | 23% | 5%
C[C@@H]1CN([C@@H](C)CO)C(=O)CCCn2nncc2CO[C@@H]1CN(C)C(=O)Nc1ccc2c(c1)OCO2 | · | · | -16% | · | · | ·
COc1ccc(C2=NN(C(=O)CCCC(=O)O)C(c3cn(-c4ccccc4)nc3-c3ccccc3)C2)cc1 (stereo not drawn) | 56µM* | ? | -29% | 8% | 32% | 56µM*
Cc1nc2c(C(=O)NCc3ccccc3)c[nH]n2c(=O)c1Cc1ccccc1Cl | -23% | -25%[59 µM] | · | 9% | ? | -14%
CN1CCN(C(=S)NC(=O)/C=C/c2cccs2)CC1 | ? | 50µM* | -23% | -16% | 24% | -17%
Cc1[nH]c2ccccc2c1C1C(c2ccccc2)=NN=C(C(C)C)N1O (stereo not drawn) | -34% | 6.3µM* | -12% | 1% | 1% | -31%
COC(=O)c1cc2c(ccn2-c2ccc(F)cc2)n1Cc1cccc(OC)c1 | ? | -4% | -2% | -22% | 11% | -34%
COc1ccc(C(CNC(=O)C(CCSC)NC(=O)c2ccccc2OC)N2CCCCC2)cc1 (stereo not drawn) | -22% | 32µM* | 7% | 17% | 5% | -26%
Cc1ccc(S(=O)(=O)N2CCN(C(=O)CCn3nc(C)c(C)c3C)CC2)cc1C | -18% | 26% | -5% | 1% | 5% | 1%
CC1(C)CC(NC(=O)c2cc(S(=O)(=O)N3CCOCC3)c(Cl)cc2Cl)CC(C)(C)N1 | -1% | 8%[0.501 µM] | -6% | 5% | 35% | 50µM*
CC(C)CN(C(=O)c1cccc([N+](=O)[O-])c1)c1c(N)n(CC(C)C)c(=O)[nH]c1=O | 6% | 50µM* | 4% | -7% | 37% | 23%
O=C(CCl)N1c2ccccc2Oc2ccc3ccccc3c21 | 56µM* | · | 8.4µM* | 20µM* | 71µM* | ·
